# Only a selection was taken, and hits are over-represented in it overall.
# ROC1-CUL1 inh – inhibitors of human ROC1-CUL1 ubiquitin ligase activity; P62877+Q13616; AID 1347404; inhibition, % at 10 µM; in vitro K48 di-Ub FRET, acceptor:donor ratio, 45 min; 140,000 compounds, 0.6% hits; in the data active = inhibition above about 25%
# Target sequence (P62877 whole entry, looked up): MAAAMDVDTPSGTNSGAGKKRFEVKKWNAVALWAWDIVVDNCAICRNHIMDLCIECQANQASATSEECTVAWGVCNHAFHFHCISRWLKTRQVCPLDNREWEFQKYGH
# Target sequence (Q13616 whole entry, looked up): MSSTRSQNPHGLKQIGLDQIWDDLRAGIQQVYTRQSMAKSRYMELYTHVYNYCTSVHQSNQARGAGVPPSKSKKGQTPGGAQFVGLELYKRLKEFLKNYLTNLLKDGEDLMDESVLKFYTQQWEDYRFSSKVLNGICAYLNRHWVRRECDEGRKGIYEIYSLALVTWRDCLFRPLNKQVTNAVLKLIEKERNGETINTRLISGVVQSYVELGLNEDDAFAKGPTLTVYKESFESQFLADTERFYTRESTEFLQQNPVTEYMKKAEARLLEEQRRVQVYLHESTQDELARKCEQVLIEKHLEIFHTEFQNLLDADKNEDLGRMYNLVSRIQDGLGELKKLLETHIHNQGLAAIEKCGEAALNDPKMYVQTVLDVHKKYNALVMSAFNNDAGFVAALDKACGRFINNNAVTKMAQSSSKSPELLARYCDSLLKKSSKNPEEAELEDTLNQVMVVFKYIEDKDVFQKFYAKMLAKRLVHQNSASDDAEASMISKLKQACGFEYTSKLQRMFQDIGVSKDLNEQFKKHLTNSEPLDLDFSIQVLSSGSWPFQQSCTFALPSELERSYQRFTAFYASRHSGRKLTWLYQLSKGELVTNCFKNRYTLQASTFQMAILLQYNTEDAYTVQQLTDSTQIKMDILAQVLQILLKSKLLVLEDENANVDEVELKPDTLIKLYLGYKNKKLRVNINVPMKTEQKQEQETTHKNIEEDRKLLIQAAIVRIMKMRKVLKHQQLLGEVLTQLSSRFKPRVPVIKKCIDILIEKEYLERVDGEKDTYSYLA
# * = called active by the depositor.
SMILES,ROC1-CUL1 inh
CCOc1cc(C(c2c(C)[nH][nH]c2=O)c2c(C)[nH][nH]c2=O)ccc1OCc1cccc2ccccc12,45*
CCOc1cc(/C=N/NS(=O)(=O)c2ccccc2)ccc1OCc1ccc(Cl)cc1Cl,-6
O=C(c1ccc(N2CCCC(CO)C2)nc1)N1CCC(CCn2cccn2)CC1 (configuration not stated),-12
Cc1ccnc(NC(=O)c2ccc(Cl)cc2Cl)c1,6
C#Cc1cccc(C(=O)N2CCC3(CC2)c2ccccc2[C@@H](NC(=O)COc2ccccc2)[C@@H]3OC)c1,-3
CCOC(=O)COc1c(I)cc(/C=C2/SC(=Nc3ccc(OC)cc3)NC2=O)cc1OC,7
CC1=C(C)C2=S(SC(c3ccccn3)=C2)S1 (configuration not stated),-3
CC(=O)c1c(C)sc2c1ccc1ccccc12,1
Cc1cc(-c2ccc(CNCCO)o2)ccc1Br,4
Cn1c(=O)[nH]c(=O)c2c1nc(N/N=C/c1ccc([N+](=O)[O-])cc1)n2Cc1ccccc1,7
Cc1nc2ccccc2cc1C(=O)Nc1cccc(C(F)(F)F)c1,-3
Cc1ccc(C(=O)Nc2sc3c(c2C(=O)O)CCCC3)cc1,47*
CC(C)c1n[nH]c2c1CN(C(=O)CCC1=NNC(=O)CC1)CC2,11
Cc1cc(/C=C2\SC(=Nc3ccc(Cl)cc3)NC2=O)c(C)n1-c1cc(C(=O)O)cc(C(=O)O)c1,100*
CCn1cc(C(=O)N2CCCC(C(=O)c3ccc4ccccc4c3)C2)cn1 (configuration not stated),68*
COc1ccc(CNC(=O)CSc2c(-c3ccccc3)c3cc(Cl)ccc3[nH]c2=O)cc1,6
O=C(O)c1ccccc1-c1occ(C(=O)c2ccccc2)c1C(=O)O,9
CCOC(=O)COc1cnn(-c2ccccc2)c(=O)c1Cl,3
CCc1ccccc1N=C1S/C(=C\c2cc(Br)ccc2OCC(=O)O)C(=O)N1c1ccccc1CC,0
CCSC1=NC2=C(C(=O)CC(C)(C)C2)C(c2ccc(OC)c(OC)c2)C1C#N (configuration not stated),2
Cc1ccc(S(=O)(=O)C(F)F)cc1,9
O=C1C2Cc3c([nH]c4ccccc34)C(c3ccc(Cl)cc3)N2C(=S)N1CC1CCCO1 (configuration not stated),-6
CCOc1ccc(NC(=O)CSc2nnc(CNC(=O)c3ccc(C)cc3)n2C)cc1,10
NCCNC(=O)c1c(NC(=O)c2ccccc2)sc2c1CCCC2,34*
O=C(O)c1ccccc1SCCSc1nc2ccccc2o1,34*
SMILES,ROC1-CUL1 inh
O=C(/C=C/c1cc[n+](CC(=O)c2ccc3cccc4c3c2CC4)cc1)c1ccc2cccc3c2c1CC3,87*
CCCCS(=O)(=O)N1CCC(C(=O)Nc2ccccc2)CC1,8
Cc1ccc2c(c1)C(=O)CC(CSc1nnc(NC(=O)c3ccccc3F)s1)=N2,-12
CCCCCCCc1nn2c(N)c(C=C3C=C(Cl)C(=O)C(Cl)=C3)c(=O)nc2s1,95*
CCN(CC)C(=O)CSc1nc(Cc2ccccc2)cc(C(F)(F)F)c1C#N,-8
CCOC(=O)c1nn(-c2ccc(C)cc2)c(N=Nc2ccc3c(c2)OCCO3)c1O,-1
CC(=O)Nc1ccc(NC(C)=O)c(NC2OC(CO)C(OC3OC(CO)C(O)C(O)C3O)C(O)C2O)c1 (configuration not stated),11
COc1cc(CN2Cc3cc(C)ccc3OC(c3ccsc3)C2)ccc1O (configuration not stated),-2
COc1cccc(/C=C/C(=O)c2ccccc2)c1,0
CCOc1cc(/C=C2\C(=O)NN(c3ccccc3)C2=O)cc(Br)c1OCc1ccc(C)cc1,9
O=C(Cc1ccccn1)c1ccc(OC2OC(CO)C(O)C(O)C2O)cc1O (configuration not stated),1
COC(=O)c1sccc1NC(=O)CSc1nc2c(C)cccc2[nH]1,4
CCC(C)c1ccccc1NC(=O)Cc1cccs1 (configuration not stated),-1
O=c1c(-c2ccccc2)c1-c1ccccc1,0
CCOc1ccccc1/C=C1\C(=O)NN(c2ccc(C)c(C)c2)C1=O,47*
Cn1c(=O)c2c(S(C)=O)snc2n(C)c1=O (configuration not stated),-4
CCOC(=O)/C(C#N)=N/Nc1ccc2nc(C)[nH]c2c1,6
O=C1CCCN1CCCC(=O)N1CCCC(CCc2ccccc2)C1 (configuration not stated),-11
O=C(NN=C1CCN(Cc2ccccc2)CC1)c1ccccc1F,-4
COCCC(=O)Nc1ccc2c(c1)CN(Cc1cc(Cl)c(OC)c(OC)c1)CC2,2
COC(=O)C1C(=N)OC2=C(C(=O)CCC2)C1c1cccc(Br)c1 (configuration not stated),106*
CCc1nnc(NC(=O)COC)s1,2
COc1ccc(-c2csc3ncn(Cc4ccccc4C)c(=O)c23)cc1,12
Cc1cccc(C)c1NS(=O)(=O)c1ccc2c(c1)[C@H]1C=CC[C@H]1[C@@H](c1ccc(Cl)cc1)N2,8
CCOc1cc(Cl)c(S(=O)(=O)N(C)C)cc1Cl,-2
SMILES,ROC1-CUL1 inh
COc1cc(CNCCCCO)cc(Br)c1OC,7
CCC1CN(Cc2ccc(O)c(Cl)c2)Cc2cc(OC)ccc2O1 (configuration not stated),4
CCOc1ccc(-c2nc(SCC(=O)c3ccccc3)n[nH]2)cc1,-2
CC1=NN(c2ccccc2)C(=O)C1C(c1ccccc1C(=O)O)C1C(=O)N(c2ccccc2)N=C1C (configuration not stated),-3
C=C(C)CN1C(=O)C(C=Nc2ccc(C(C)=O)cc2)C(=O)N(C)C1=S (configuration not stated),3
CC(=O)c1c(=O)n(O)cc2ccccc12,91*
Cc1nc2c(=O)n(C)c(=O)n(C)c2nc1Cl,71*
COc1ccc(Br)cc1/C=C1/C(=O)NN(c2cccc(Cl)c2)C1=O,89*
CCc1cccc2c(/C=C3\C(=O)NC(=S)N(Cc4ccco4)C3=O)cn(CC(N)=O)c12,74*
CC(=O)Nc1sc2c(c1C(=O)c1ccccc1)CCCC2,-2
Cc1ccc(C(=O)Nc2ccc(N3CCC(NCc4scnc4-c4ccccc4)CC3)cc2)c(C)c1,4

# Screens (PubChem)
